As usually defined, the AC50 is the concentration giving half of the maximal activity seen.

In PubChem BioAssay (EPA / NIEHS) one finds outcome and AC50 data, which are given here for 33 compounds.

Results filed as inconclusive are left out. The source made the active and inactive calls. The calls were made as follows: active = hit-call score of the fitted dose curve at least 0.9, where 1 is the maximum; inconclusive = response in the unintended direction; inactive = score below 0.9.

This experiment is described as follows: ACEA_ER_AUC_viability: ACEA Biosciences xCELLigence Real-Time Cell Analysis on Estrogen Receptor Agonism for Viability (AID 2283782).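 Also: hit means loss of impedance signal meaning reduced cell growth or viability.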 The procedure, abridged:
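Continuous-exposure impedance cell analysis uses T-47D cells in charcoal-stripped serum, eight 1:4 dilutions topping at 100 uM final, biological duplicate. Area under the growth curve at 80 h is fitted against DMSO baseline.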
For `NC(=O)C(F)(F)C(F)(F)C(F)(F)C(F)F`, the compound was called inactive.
For `CCCCCCCCCCCC(=O)Cl`, the AC50 is 79.8 µM (active).
On the same count and under the same terms, for `O=c1[nH]cccc1O` the value was 25.7 µM (active).
For `Cc1cc(=O)[nH]c(C(C)C)n1`, the result was inactive.
`CC(C)OC(=O)COc1ccc(Cl)cc1Cl`: the AC50 is 66.8 µM (active).
Same read-out and setting: next, `C[Si](C)O[Si](C)C`: 50 µM (active).
Consider `CCOC(OCC)OCC`, for which the result was inactive.
For the compound `CN(N=O)C(=O)N[C@@H]1[C@@H](O)[C@H](O)[C@@H](CO)O[C@@H]1O`, the result was inactive.
The same measure, in the same setting: for `CCc1ccc(C)nc1` the value was “inactive”.
Same read-out and setting: next, `O=C(O)CCC(F)(F)C(F)(F)C(F)(F)F`: “inactive”.
`O=C1c2ccccc2C(=O)c2c(Cl)cccc21`: the compound was classed as inactive.
On the same count and under the same terms, next, `CSc1ccc(Cl)cc1`: “inactive”.
As for `C=C(C)CCCC`, the call was inactive.
On to `CCCCCCCC/C=C\CCCCCCCC(=O)N(C)CC(=O)O`, for which the AC50 is 83.4 µM (active).
Regarding `O=C=Nc1cccc2c(N=C=O)cccc12`, the result was inactive.
For the compound `C=CCOC(=O)CC(C)C`, the compound was called inactive.
Regarding `CC(=O)C=O`, the result was inactive.
Same read-out and setting: for `CCc1cccc(C)c1N(C(=O)C(=O)O)C(C)COC` (stereo not drawn) the value was “inactive”; for `CCOCN(C(=O)CS(=O)(=O)O)c1c(C)cccc1CC`, “inactive”.
In the case of `Cc1ccc(S(=O)(=O)C(I)I)cc1`, the AC50 was 4.22 µM (active).
`O=S(=O)(Cl)C(F)(F)C(F)(F)C(F)(F)C(F)(F)C(F)(F)C(F)(F)C(F)(F)C(F)(F)F`: the compound was called inactive.
On the same count and under the same terms, for `O=S(=O)(OCC(F)(F)F)C(F)(F)C(F)(F)C(F)(F)C(F)(F)F` the value was “inactive”; for `CC(C)CCCC(C)CCO` (stereo not drawn), “inactive”.
On to `O=C(Cl)c1ccc(Cl)cc1Cl`, for which the AC50 is 78.9 µM (active).
As for `FC(F)(F)C(F)(F)C(F)(F)C(F)(F)C(F)(F)C(F)(F)C(F)(F)CCI`, the compound was classed as inactive.
`CCc1cc(Cc2cc(CC)c(N)c(CC)c2)cc(CC)c1N`: the AC50 was 68.3 µM (active).
For the compound `O=C(O)C(F)(F)C(F)(F)C(F)(F)C(=O)O`, the outcome was inactive.
Still for that read-out and setting: for `Cc1ccc2c(c1)OCC(=O)CO2` the value was “inactive”.
Same read-out and setting: for `OCCC(O)CO` (stereo not drawn) the value was “inactive”; for `OCC(F)(F)C(F)(F)C(F)(F)CO`, “inactive”; for `COC(=O)c1ccc(C=O)cc1`, “inactive”.
As to `O=C1c2c(O)ccc(Nc3ccc(CCO)cc3)c2C(=O)c2c([N+](=O)[O-])ccc(O)c21`, the AC50 is 88.8 µM (active).
In the case of `CC(C)(C)C(=O)C1C(=O)c2ccccc2C1=O`, the AC50 was 88.2 µM (active).
